# In all, about 66,000 compounds went through this assay and about 960 (1.5%) showed an effect of 50% or more. Shown is part of a subset that was picked to be rich in strong results.
# Test system: Trypanosoma brucei
# Test: Trypanosoma brucei 72 hour study
# Format: functional, organism-based
# Parameters: scale not given: in the data most compounds retested in dose-response had high values
compound,measurement,setting,value
COc1ccc(CN2CCc3sccc3C2C)cc1CN1CCOCC1.Cl (configuration not stated),Percent Effect,"30.3 µM, […]",-20.22%
COc1cc(C(=O)Nc2nc(C)no2)cc(Cl)c1OC,Percent Effect,10 µM,-54.4%
O=C(O)C(F)(F)F.O=C(O)C(F)(F)F.c1cc(CN2CCO[C@H]3[C@H](OCCN4CCCC4)CC[C@@H]32)co1,Percent Effect,"30.3 µM, […]",-5.554%
CCCN1CCC(c2cc(CCOc3ccc(C(F)(F)F)cc3)[nH]n2)C1 (configuration not stated),Percent Effect,"30.3 µM, […]",85.59%
Br.COc1ccc(OCCc2cc(C3CCN(CC(C)C)C3)n[nH]2)cc1 (configuration not stated),Percent Effect,"30.3 µM, […]",20.63%
Clc1ccc(OCCc2cc(C3CCN(c4ncccn4)C3)n[nH]2)cc1 (configuration not stated),Percent Effect,"30.3 µM, […]",28.73%
Cl.Cl.Cn1cc(C(=O)NCc2cncc3c2CCN(CC2CC2)C3)cn1,Percent Effect,"30.3 µM, […]",-27.13%
CN(Cc1ccncc1)C(CO)c1cccc(F)c1 (configuration not stated),Percent Effect,"30 µM, 30.03 µM",-28.86%
O=C(Nc1ccc2c(c1)C(=O)NC2)c1ccc(S(=O)(=O)C(F)(F)F)cc1,Percent Effect,"30.3 µM, […]",11.83%
Cc1[nH]c2ccccc2c1-c1ccnc(N[C@@H](CO)C(C)C)n1,Percent Effect,"30.3 µM, […]",11.27%
Cc1[nH]c2ccccc2c1-c1ccnc(N[C@H](CO)CC(C)C)n1,Percent Effect,"30.3 µM, […]",57.39%
Cc1[nH]c2ccccc2c1-c1ccnc(N[C@@H](C)CO)n1,Percent Effect,"30.3 µM, […]",24.23%
CC(C)c1[nH]c2ncccc2c1CN1CCOCC1.Cl,Percent Effect,"30.3 µM, […]",-24.02%
CN(C)CCN1CCOCC2(C1)CN(Cc1ccsc1)CCO2.O=C(O)C(F)(F)F.O=C(O)C(F)(F)F.O=C(O)C(F)(F)F (configuration not stated),Percent Effect,"30 µM, 30.03 µM",38.01%
Cc1ccccc1N1CCN(c2ccncn2)C(C)C1 (configuration not stated),Percent Effect,"30 µM, 30.03 µM",96.97%
Cc1ccccc1N1CCN(c2cc(N(C)C)ncn2)C(C)C1 (configuration not stated),Percent Effect,"30 µM, 30.03 µM",6.135%
Cc1ccc(N2CCN(c3ccccc3C)CC2C)nn1 (configuration not stated),Percent Effect,"30 µM, 30.03 µM",-104.7%
Cc1noc(C)c1-c1cccc(C2CN(CC(=O)N(C)C)CCO2)n1.O=CO (configuration not stated),Percent Effect,"30.3 µM, […]",-10.64%
Cc1nc(CN2CCC3(CCN(Cc4nccn4C)CC3)C2=O)cs1.O=C(O)C(F)(F)F.O=C(O)C(F)(F)F,Percent Effect,"30.3 µM, […]",-13.64%
O=C(O)C(F)(F)F.O=C1C[C@H]2[C@@H](CCN2C(=O)Cc2ccccc2)N1Cc1cccnc1,Percent Effect,"30.3 µM, […]",-5.465%
O=C(O)C(F)(F)F.O=C([C@H]1CCCO1)N1CCOC2(CCCN(c3ncccc3F)C2)C1 (some centres not stated),Percent Effect,"30.3 µM, […]",1.881%
Fc1cccc(CN2CCC(c3n[nH]c4ncccc34)CC2)c1F,Percent Effect,"30.3 µM, […]",18.42%
O=C(O)CC(O)(CC(=O)O)C(=O)O.c1cnc2[nH]nc(C3CCN(Cc4ccsc4)CC3)c2c1,Percent Effect,"30.3 µM, […]",-1.78%
Fc1ccc(F)c(CN2CCC(c3n[nH]c4ncccc34)CC2)c1.O=C(O)CC(O)(CC(=O)O)C(=O)O,Percent Effect,"30.3 µM, […]",65.45%
Cc1ccccc1OC1CCN(CC(=O)Nc2c(C)nn(C)c2C)CC1,Percent Effect,"30.3 µM, […]",11.58%
COCCC(=O)N1CC2(CCN(Cc3ccoc3)C2)C1,Percent Effect,"30 µM, 30.03 µM",-24.51%
Cc1cccc(CN2CCOCC3(CCN(C4CCOCC4)C3)C2)c1.O=C(O)C(F)(F)F.O=C(O)C(F)(F)F (configuration not stated),Percent Effect,"30 µM, 30.03 µM",52.28%
Fc1ccc(CN2Cc3nccn3CC(CN3CCOCC3)C2)cc1.O=C(O)C(F)(F)F.O=C(O)C(F)(F)F (configuration not stated),Percent Effect,"30 µM, 30.03 µM",39.42%
Fc1cccc(CN2CCOCC3(CCN(C4CCOCC4)C3)C2)c1.O=C(O)C(F)(F)F.O=C(O)C(F)(F)F (configuration not stated),Percent Effect,"30 µM, 30.03 µM",30.04%
Cc1noc(C)c1CN1Cc2nccn2CC(CN2CCOCC2)C1.O=C(O)C(F)(F)F.O=C(O)C(F)(F)F (configuration not stated),Percent Effect,"30 µM, 30.03 µM",27.27%
Cc1cccc(CN2Cc3nccn3CC(CN3CCOCC3)C2)c1.O=C(O)C(F)(F)F.O=C(O)C(F)(F)F (configuration not stated),Percent Effect,"30 µM, 30.03 µM",58.02%
O=C(O)C(F)(F)F.O=C(O)C(F)(F)F.c1ccc(CN2CCOCC3(CCN(C4CCOCC4)C3)C2)cc1 (configuration not stated),Percent Effect,"30.3 µM, […]",-34.62%
CCC(C(=O)Nc1ccc2c(C)n[nH]c2c1)N1CCCC1=O (configuration not stated),Percent Effect,"30 µM, 30.03 µM",6.301%
CCN1N=C(C(=O)N2CCCC(c3nc(C)cs3)C2)CCC1=O (configuration not stated),Percent Effect,"30.3 µM, […]",-15.61%
same,Percent Effect,"10 mM, 10 mM as filed; unlikely as a test dose",-12.74%
O=C(C1CCOC1)N1CCN(CCn2cccn2)c2ncccc2C1.O=C(O)C(F)(F)F (configuration not stated),Percent Effect,"30.3 µM, […]",-86.89%
O=C(O)C(F)(F)F.O=C(O)C(F)(F)F.O=C(O)C(F)(F)F.c1ccc(CO[C@H]2CO[C@@]3(CCCN(Cc4cccnc4)C3)C2)nc1,Percent Effect,"30 µM, 30.03 µM",-28.27%
CN1CCN(C(=O)c2cc3sccc3n2Cc2ccc(Cl)cc2)CC1,Percent Effect,"30.3 µM, […]",99.49%
CN1CCN(C(=O)c2cc3sccc3n2Cc2ccccc2)CC1,Percent Effect,"30.3 µM, […]",20.51%
CN1CCN(C(=O)c2cc3sccc3n2Cc2ccccc2Cl)CC1,Percent Effect,"30.3 µM, […]",25.89%
CC1CCCN(Cc2c(C3CC3)n(CC(=O)N(C)C)c3ncccc23)C1.Cl (configuration not stated),Percent Effect,"30.3 µM, […]",-32.63%
N#CCCN(CC1CCCO1)C(=O)c1ccsc1 (configuration not stated),Percent Effect,"30.3 µM, […]",16.66%
same,Percent Effect,"10 mM, 10 mM as filed; unlikely as a test dose",-43.52%
O=C(CN(CC(O)c1ccc(F)cc1)C1CC1)NCc1cccs1 (configuration not stated),Percent Effect,"30 µM, 30.03 µM",-22.68%
COc1ccc(C)cc1CN1CCCC1c1noc(C2CC2)n1 (configuration not stated),Percent Effect,"30 µM, 30.03 µM",105.3%
COc1c(C)cnc(CN2CCCC2c2noc(C3CC3)n2)c1C (configuration not stated),Percent Effect,"30 µM, 30.03 µM",-15.93%
COc1ccc(CN2CCCC2Cn2nc(C)nc2C)cc1F (configuration not stated),Percent Effect,"30 µM, 30.03 µM",13.69%
Cc1nc(C)n(CC2CCCN2Cc2nc(N)c3ccccc3n2)n1 (configuration not stated),Percent Effect,"30 µM, 30.03 µM",-26.66%
Cc1nc(C)n(CC2CCCN2Cc2nc3ccccc3nc2C)n1 (configuration not stated),Percent Effect,"30 µM, 30.03 µM",-3.332%
COc1ccc(F)cc1CN1CCCC1Cn1nc(C)nc1C (configuration not stated),Percent Effect,10 µM,-21.11%
Cc1cnn(CC2CCCN2Cc2nc(C)c3ccccc3n2)c1 (configuration not stated),Percent Effect,"30.3 µM, […]",99.14%
same,Percent Effect,"10 mM, 10 mM as filed; unlikely as a test dose",-68.59%
Cc1cc(CN2CCCC2c2noc(C3CC3)n2)c2ccccc2n1 (configuration not stated),Percent Effect,"30 µM, 30.03 µM",8.829%
Cc1nc(CN2CCCC2Cn2cccn2)nc2ccccc12 (configuration not stated),Percent Effect,"30 µM, 30.03 µM",-97.44%
Cc1cnn(CC2CCCCN2Cc2nc(C)c3ccccc3n2)c1 (configuration not stated),Percent Effect,"30.3 µM, […]",-8.505%
same,Percent Effect,"10 mM, 10 mM as filed; unlikely as a test dose",-58.92%
COc1ccc(C)cc1CN1CCCC1Cn1nc(C)nc1C (configuration not stated),Percent Effect,"30 µM, 30.03 µM",103.3%
Cc1nc(C)n(CC2CCCN2Cc2nc(C)c3ccccc3n2)n1 (configuration not stated),Percent Effect,10 µM,-1.729%
same,Percent Effect,"30.3 µM, […]",68.42%
CC(C)CC(=O)N1CCC2(CC1)COCCN2Cc1ccc(F)cc1.O=C(O)C(F)(F)F,Percent Effect,"30 µM, 30.03 µM",17.24%
COc1ccc(C[C@H]2CNCC[C@@H]2OC)cc1.O=C(O)C(F)(F)F,Percent Effect,"30.3 µM, […]",-9.891%
C[C@@H]1CN(S(C)(=O)=O)C[C@]12CCN(Cc1cccnc1)C2=O.O=C(O)C(F)(F)F,Percent Effect,"30.3 µM, […]",-31.63%
Cc1cc(Cl)c(C)c(S(=O)(=O)N2CCN(Cc3ccncc3)CC2)c1Cl,Percent Effect,"30 µM, 30.03 µM",-52.63%
CNC(=O)[C@@H]1CN(C(=O)C2CCC2)C[C@H]1c1ccnc(N2CCCC2)n1.Cl,Percent Effect,"30.3 µM, […]",8.722%
Cn1cc(CCC(=O)N2C[C@@H]3CC[C@H](C2)N(Cc2ccccn2)C3)cn1,Percent Effect,"30.3 µM, […]",7.516%
CC(C)c1cc(NC(=O)CN2CCCC2c2noc(C(C)C)n2)on1 (configuration not stated),Percent Effect,10 µM,-43.85%
same,Percent Effect,"30.3 µM, […]",0.3759%
CN(C(=O)NCc1ccncc1)C1CCCN(c2ccccc2)C1=O (configuration not stated),Percent Effect,10 µM,-27.33%
COCCN1CCC2(CC1)CC(c1cccnc1)CO2.O=C(O)C(F)(F)F (configuration not stated),Percent Effect,"30.3 µM, […]",-48.93%
Cc1c(C)n2c(SCC(=O)N3CCCCC3)nnc2[nH]c1=O,Percent Effect,"30.3 µM, […]",-16.73%
Cl.O=C1CC2(CCCNC2)C(=O)N1Cc1cccc(Cl)c1 (configuration not stated),Percent Effect,"30.3 µM, […]",2.467%
CCC(C)NC(=O)Cn1c(Nc2cc(C)cc(C)c2)nc(C)cc1=O (configuration not stated),Percent Effect,"30 µM, 30.03 µM",-43.03%
Cc1ccc(NCc2cncc3c2CCN(Cc2ccccn2)C3)nn1.Cl.Cl,Percent Effect,"30.3 µM, […]",-48.05%
O=C(O)C(F)(F)F.O=C([C@H]1CC[C@@H]2[C@@H](CCN2Cc2nccs2)O1)N1CCOCC1,Percent Effect,"30.3 µM, […]",-77.67%
NC[C@H]1CC[C@H](C(NC(=O)C2CC2)c2ccccn2)CC1 (some centres not stated),Percent Effect,"30.3 µM, […]",-27.22%
C/C(=C\c1ccccc1)CN1CCCC(c2nnc3n2CCNCC3)C1.Cl (configuration not stated),Percent Effect,"30.3 µM, […]",-29.45%
O=C(O)C(F)(F)F.O=C(O)C(F)(F)F.O=C1CC(c2ccncc2)C2(CCN(Cc3ccc(F)cc3)CC2)N1 (configuration not stated),Percent Effect,"30 µM, 30.03 µM",27.71%
Cc1ccc(CN2CCC[C@]3(C(=O)O)CN(CC4CC4)C[C@@H]3C2)s1.O=C(O)C(F)(F)F.O=C(O)C(F)(F)F,Percent Effect,"30.3 µM, […]",-73.23%
CCCn1c(C)c(CC(=O)NCCC(N)=O)c2c1CC(C)(C)CC2=O,Percent Effect,"30 µM, 30.03 µM",-41.08%
Cc1nc(NC(=O)c2ccc(-n3ncc(C#N)c3N)cc2)sc1C,Percent Effect,10 µM,-25.11%
Cc1cnn(CC2CCCN2Cc2nc(N)c3ccccc3n2)c1 (configuration not stated),Percent Effect,"30.3 µM, […]",51.47%
same,Percent Effect,"10 mM, 10 mM as filed; unlikely as a test dose",-16.65%
Cc1cnn(CC2CCCCN2Cc2nc(N)c3ccccc3n2)c1 (configuration not stated),Percent Effect,"30 µM, 30.03 µM",14.94%
Nc1nc(CN2CCCC2Cn2cncn2)nc2ccccc12 (configuration not stated),Percent Effect,10 µM,-61.59%
COCCN1CCn2cc(CNC(=O)c3cnn(C)c3)nc2C1.O=C(O)C(F)(F)F,Percent Effect,"30 µM, 30.03 µM",-33.8%
CC(C)CN1C[C@H]2C[C@H](C(=O)NC3CCC3)[C@@H](C1)O2.O=C(O)C(F)(F)F,Percent Effect,"30.3 µM, […]",-44.07%
Clc1cccc(-c2cccc(N3CCC(NC4CCOCC4)CC3)c2)c1,Percent Effect,"30 µM, 30.03 µM",100.7%
COc1cccc(-c2cccc(N3CCC(N[C@@H]4CCOC4)CC3)c2)c1,Percent Effect,"30 µM, 30.03 µM",9.147%
Cc1ccc(-c2cccc(N3CCC(NC4CCOCC4)CC3)c2)cc1,Percent Effect,"30 µM, 30.03 µM",8.614%
COC(=O)c1ccc(CNCc2ccn(C)n2)cc1,Percent Effect,"30.3 µM, […]",-7.529%
O=C(O)C(F)(F)F.O=C(O)C(F)(F)F.O=C1CCC2(CCN(Cc3ccc(F)cc3)CC2)N1CCN1CCCC1,Percent Effect,"30.3 µM, […]",-27.18%
Cc1nccc(-c2cccc(NCC(=O)N3CCNC(=O)C3)c2)n1,Percent Effect,"30.3 µM, […]",13.04%
Cc1nccc(-c2cccc(NCC(=O)N3CCCCCCC3)c2)n1,Percent Effect,"30 µM, 30.03 µM",-43.47%
Cc1nccc(-c2cccc(NCC(=O)N3CCOCC3)c2)n1,Percent Effect,"30.3 µM, […]",18.69%
Cc1nccc(-c2cccc(NCC(=O)N3CCOC(C)C3)c2)n1 (configuration not stated),Percent Effect,"30.3 µM, […]",18.9%
Cc1nccc(-c2cccc(NCC(=O)N3CCCC(C)C3)c2)n1 (configuration not stated),Percent Effect,"30.3 µM, […]",89.85%
Cc1nccc(-c2cccc(NCC(=O)N3CCc4sccc4C3)c2)n1,Percent Effect,"30 µM, 30.03 µM",51.17%
